Assay outcomes: PubChem BioAssay, National Center for Advancing Translational Sciences (NCATS)
HP1b binding inh = blocks HP1-beta chromodomain binding to methylated histone tails | P83916 | AlphaScreen HP1-beta / biotin-H3K9me3 peptide binding | Potency, µM (titrated, usually from 114 µM), usual class: inhibitors | actives 0.56% (n = 390,000) | AID 540317; note: nearly all actives have a fitted effect of over 70% in size
Target sequence (P83916 whole entry, looked up): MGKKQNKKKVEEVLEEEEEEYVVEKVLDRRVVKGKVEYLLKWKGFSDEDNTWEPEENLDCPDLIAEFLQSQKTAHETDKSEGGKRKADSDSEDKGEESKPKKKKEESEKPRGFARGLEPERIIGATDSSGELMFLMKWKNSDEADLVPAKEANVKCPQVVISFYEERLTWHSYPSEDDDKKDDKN
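HP1-beta protein (50 nM final) preincubated 30 min at room temperature with biotinylated H3(1-18)K9me3 peptide (50 nM) in PBS pH 7.4, 0.01% Tween-20, then compound added for 30 min. AlphaScreen streptavidin donor/nickel chelate acceptor beads (10 ug/mL final), 30 min dark, luminescence read.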
BAZ2B inh = inhibitors of human BAZ2B bromodomain; AID 504333; Potency, µM (series often up to 114 µM), hits mostly inhibitors; AlphaScreen BAZ2B-H3K14Ac peptide displacement; Q9UIF8; actives 4.4% (n = 360,000); note: nearly all actives have a fitted effect of over 60% in size
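In this displacement format the biotinylated H3(5-23) peptide acetylated at Lys14 serves as ligand at 50 nM, with BAZ2B at 50 nM in PBS pH 7.4 containing 0.01% Tween-20. Donor and acceptor beads are 10 ug/mL final.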
JMJD2A Tudor inh = JMJD2A Tudor domain (human) inhibition | O75164 | Potency, µM (titrated, usually from 114 µM), hits mostly inhibitors | AlphaScreen JMJD2A-Tudor / H3K4me3 peptide binding | actives 4.4% (n = 390,000); note: nearly all actives have a fitted effect of over 50% in size
G9a block = inhibitors of human histone lysine methyltransferase G9a. actives 8.8% (n = 350,000). G9a H3K9 monomethylation, AlphaScreen, 2 h. Potency, µM (top dose mostly 102 µM), actives largely listed as inhibitors. Q96KQ7; note: nearly all actives have a fitted effect of over 75% in size
Target sequence (Q96KQ7 913-1193 limits assumed): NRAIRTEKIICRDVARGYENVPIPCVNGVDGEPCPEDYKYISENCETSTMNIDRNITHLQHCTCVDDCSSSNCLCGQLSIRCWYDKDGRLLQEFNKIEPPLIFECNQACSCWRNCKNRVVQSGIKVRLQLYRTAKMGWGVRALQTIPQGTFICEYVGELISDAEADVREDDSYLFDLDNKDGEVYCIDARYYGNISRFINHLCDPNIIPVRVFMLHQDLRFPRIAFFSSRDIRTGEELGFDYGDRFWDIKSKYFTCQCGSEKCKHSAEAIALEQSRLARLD
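Using a bead-based AlphaScreen, monomethylated H3K9 product from 2 h room-temperature reactions (G9a 20 nM, peptide 500 nM, SAM 20 uM) was detected with 0.5 ug/mL rabbit anti-H3K9me1 antibody.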
TDP1 block = TDP1 (human) enzyme inhibition. Q9NUW8. recombinant TDP1, AlphaScreen DNA substrate cleavage. Potency, µM (highest dose often 130 µM), actives largely listed as inhibitors. actives 0.28% (n = 350,000). AID 485290; note: nearly all actives have a fitted effect of over 40% in size
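Tdp1 1 nM final; 15 min RT w/ cpd; substrate 15 nM, 5 min; beads 10 ug/ml, 10 min; AlphaScreen read. Neg ctrl: no enzyme.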
Sfp PPTase inh = Sfp phosphopantetheinyl transferase inhibition. Biochemical Sfp PPTase activity, qHTS. actives 3.5% (n = 310,000). Potency, µM, most hits filed as inhibitors. Q9F4F7;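 note: the enzyme is Sfp with the accession as filed and its product quenches rhodamine fluorescence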
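Compounds were incubated with enzyme (final 15 nM) for 15 min at room temperature before substrate addition started the reaction. Fluorescence at 525 nm excitation, 598 nm emission was recorded immediately and after 30 minutes.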
Of the large screens only hits and unclear results are named; the others gave an inactive call; ! = not confirmed by another sample. Compounds with a hit are over-represented: about 12% of the library has one in this group of screens. Calls come from the whole dose curve; as a rule, active = well fitted curve in the direction sought with a large enough effect; inconclusive = small, poorly fitted or top-dose-only effect, or another doubt; inactive = no such curve, though single readings can be large; an effect the other way counts as inactive or inconclusive.

O=C(O)C(Cc1c[nH]c2ccccc12)N1Cc2ccccc2C1=O (centres undefined)	none
CN1CCN(c2ccc(Cl)cc2NC(=O)c2cc(=O)[nH]c3ccccc23)CC1	none (no result: Sfp PPTase inh)
O=C1/C(=C\c2c(NCCOCCO)nc3ccccn3c2=O)SC(=S)N1Cc1ccco1	BAZ2B inh inconclusive, G9a block 40µM, Sfp PPTase inh 40µM (no result: TDP1 block)
CN[C@@H]1[C@H](O[C@@H]2O[C@H](C)[C@@](O)(CO)[C@H]2O[C@H]2[C@H](O)[C@H](O)[C@H](N=C(N)N)[C@@H](O)[C@@H]2N=C(N)N)O[C@@H](CO)[C@H](O)[C@H]1O	G9a block 10µM (no result: HP1b binding inh, BAZ2B inh, JMJD2A Tudor inh)
Brc1ccc(CN2CCN(Cc3c[nH]c4ccccc34)CC2)cc1	HP1b binding inh 22µM, BAZ2B inh 40µM, JMJD2A Tudor inh 2.2µM, G9a block 50µM, Sfp PPTase inh 56µM (no result: TDP1 block)
CC(=O)C1=C(C)Nc2ncnn2C1c1ccccc1 (centres undefined)	none (no result: TDP1 block)
O=C(NCc1ccc(F)cc1)c1cnc(N2CCCCC2)c2ccccc12	none (no result: Sfp PPTase inh)
Cc1ccc(S(=O)(=O)N2CCCC(C(=O)N3CCN(c4ccccc4)CC3)C2)cc1 (centres undefined)	none
O=C(O)CC1c2ccccc2CCN1S(=O)(=O)c1ccccc1 (centres undefined)	none (no result: BAZ2B inh, G9a block, TDP1 block, Sfp PPTase inh)
Cc1ccc(N(Cc2cc3ccc(C)cc3[nH]c2=O)S(=O)(=O)c2ccccc2)cc1	none
COCCC(=O)Nc1ccc2c(c1)CN(C(=O)CCSC)CC2	none (no result: TDP1 block)
Cc1c(NC(=O)c2ncn[nH]2)cccc1-c1nc2ccccc2s1	BAZ2B inh 25µM, JMJD2A Tudor inh inconclusive, G9a block inconclusive
CC(OC(=O)c1cccc(-n2cnnn2)c1)C(=O)Nc1ccccc1F (centres undefined)	G9a block 50µM (no result: Sfp PPTase inh)
O=C(CSc1ncccn1)Nc1ncc(C(F)(F)F)cc1Cl	G9a block 20µM, Sfp PPTase inh inconclusive
Cc1cc(C)c(-c2csc(NC(=O)C3=COCCO3)n2)c(C)c1	G9a block inconclusive (no result: TDP1 block, Sfp PPTase inh)
Nc1ccc(O)c(C(=O)O)c1	G9a block 3.16µM, Sfp PPTase inh 44.7µM (no result: HP1b binding inh, BAZ2B inh, JMJD2A Tudor inh, TDP1 block)
O=C(CSc1ncccn1)NCC1CCCO1 (centres undefined)	none (no result: BAZ2B inh, G9a block, TDP1 block, Sfp PPTase inh)
CN(CC(=O)Nc1ccc(N2CCOCC2)cc1)C(=O)CC(c1ccccc1)c1ccccc1	BAZ2B inh inconclusive, G9a block inconclusive
O=C(O)CCC(=O)NNc1nc2ccccc2nc1-c1ccccc1	Sfp PPTase inh 56µM (no result: G9a block)
Cc1ccc(NC(=O)CC2SC(=NC3CCCCC3)NC2=O)cc1 (centres undefined)	G9a block 89.1µM
CCCC(=O)Nc1ccc(-c2csc(N/N=C\c3ccncc3)n2)cc1	BAZ2B inh inconclusive, Sfp PPTase inh 25µM (no result: G9a block)
NC(=O)CC[C@@H]1NC(=O)[C@@H]2CCCN2C(=O)c2cc([N+](=O)[O-])cc(I)c2NCCC[C@@H](C(=O)NC(CC(=O)O)C(N)=O)NC1=O (some centres undefined)	G9a block inconclusive
N/C(=N\OC(=O)c1ccccc1)C(C(=O)NOC(=O)c1ccccc1)C1CCCCC1 (centres undefined)	none (no result: BAZ2B inh, G9a block, TDP1 block, Sfp PPTase inh)
CC1CCCCN1Cc1nc2ccccc2c(=O)[nH]1 (centres undefined)	JMJD2A Tudor inh 79µM
CCOc1cccc2sc(NC(=O)c3ccc(S(=O)(=O)N4CCCc5ccccc54)cc3)nc12	none (no result: Sfp PPTase inh)
O=C(c1ccc(F)cc1F)N1CCN(c2ccccn2)CC1	none
Cc1ccc(S(=O)(=O)NC2OC(=O)C(Cl)=C2Cl)cc1 (centres undefined)	BAZ2B inh 79.4µM, G9a block inconclusive
N#CCCS(=O)(=O)c1ccccc1	none (no result: HP1b binding inh, BAZ2B inh, JMJD2A Tudor inh, G9a block)
Cc1nc2[nH]c(=S)[nH]c2c(=O)[nH]1	JMJD2A Tudor inh 20µM (no result: BAZ2B inh, G9a block, TDP1 block, Sfp PPTase inh)
COc1ccccc1NC(=O)Nc1nc(CC(=O)Nc2cccc(F)c2)cs1	G9a block 39.8µM (no result: Sfp PPTase inh)
CCNC(=O)c1nc[nH]c1C(=O)NCC	JMJD2A Tudor inh 40µM
Cc1ccc(NC(=O)c2oc3ccccc3c2NC(=O)c2cc3ccccc3o2)cc1	none (no result: Sfp PPTase inh)
Cc1ccc(N=Nc2ccc(O)c(P(=O)(c3ccccc3)c3ccccc3)c2)cc1	BAZ2B inh inconclusive, JMJD2A Tudor inh 11µM, G9a block inconclusive
CCn1c(COc2ccc(C(C)C)cc2)nnc1SCC(=O)Nc1nccs1	G9a block 10µM
COc1ccc(OC)c(CN2CCN(C(=O)c3ccco3)CC2)c1	HP1b binding inh inconclusive, BAZ2B inh inconclusive, JMJD2A Tudor inh 0.79µM, G9a block 18µM
COC(=O)c1cc(NC(=O)[C@H](CCS(C)(=O)=O)N2Cc3ccccc3C2=O)cc(C(=O)OC)c1	none (no result: Sfp PPTase inh)
CCOc1ccc(N(CC(=O)O)S(=O)(=O)c2ccc(F)cc2)cc1	none
CS(=O)(=O)N1CCC2(CC1)CN(C(c1ccccc1)c1ccccc1)C2	none (no result: HP1b binding inh, BAZ2B inh, JMJD2A Tudor inh, TDP1 block)
CSc1ccc(/C=C/C(=O)c2ccc(O)cc2)cc1	JMJD2A Tudor inh inconclusive, G9a block inconclusive, Sfp PPTase inh 79.4µM
COC(=O)c1ccc(CSc2nc3ccccc3c(=O)n2Cc2ccco2)o1	G9a block 40µM
Cc1ccccn1	none (no result: HP1b binding inh, BAZ2B inh, JMJD2A Tudor inh, TDP1 block)
NC(=O)C1CCN(Cc2nc3ccccc3c(=O)[nH]2)CC1	JMJD2A Tudor inh 3.2µM, G9a block inconclusive
CCC(C(=O)Nc1cccc(C#N)c1)n1nc(-c2ccccc2)ccc1=O (centres undefined)	none (no result: Sfp PPTase inh)
CCOc1ccc(CNC(=O)CN2C(=O)CSc3c2c(C)nn3-c2ccccc2)cc1	none (no result: Sfp PPTase inh)
COc1cc(CNCc2cccc(OC)c2OC)cc(OC)c1	HP1b binding inh inconclusive, JMJD2A Tudor inh 25µM (no result: TDP1 block)
Cc1c(C#N)c(O)n(CCO)c(=O)c1N=Nc1ccc(S(N)(=O)=O)cc1	BAZ2B inh 79µM
CC1CCN(CC(=O)Nc2ccc(S(=O)(=O)N3CCCC(C)C3)cc2)CC1 (centres undefined)	none (no result: G9a block, TDP1 block)
CCN1CCN(c2cc(N3CCN(C(=O)c4ccco4)CC3)c3c4c(onc24)-c2ccccc2C3=O)CC1	HP1b binding inh inconclusive, BAZ2B inh 11.2µM, JMJD2A Tudor inh 28.2µM, G9a block 17.8µM, Sfp PPTase inh 50.1µM
O=C1c2cccc3c([N+](=O)[O-])ccc(c23)C(=O)N1c1ccc(Cl)cn1	HP1b binding inh inconclusive, BAZ2B inh 45µM, JMJD2A Tudor inh inconclusive, G9a block inconclusive
CC(C)(C)OC(=O)N1CCC(c2c(C(=O)Nc3ccc4c(c3)OCCO4)cnn2-c2ccc(F)cc2)CC1	G9a block inconclusive (no result: Sfp PPTase inh)
COc1ccc(N2CCN(C(=O)Nc3ccccc3Cl)CC2)cc1	G9a block inconclusive
Cc1ccccc1OCCCCN1CCCCC1	none (no result: TDP1 block)
COc1ccccc1NC(=O)Nc1nc(CC(=O)Nc2ccc(N(C)C)cc2)cs1	HP1b binding inh 39.8µM, BAZ2B inh 12.6µM, JMJD2A Tudor inh 25.1µM, G9a block 11.2µM (no result: TDP1 block, Sfp PPTase inh)
CCCCCCCCCCC/C=C\C/C=C\CCCC(=O)O	none (no result: HP1b binding inh, BAZ2B inh, JMJD2A Tudor inh)
CCNC(=O)COC(=O)c1cc(S(=O)(=O)N2CCCc3ccccc32)ccc1Cl	none
